Experimental findings from PubChem BioAssay AID1259421 (Broad Institute, 2018) are described below.

Values joined by “and” are separate entries in the source; they are usually repeats but may differ in a detail not shown here. Equal values may be shown once. The whole screen tested about 6,400 compounds, of which about 610 (9.5%) were called active. The sample holds actives, similar compounds and a random draw of the others, so the mix is not that of the screen. Rule as the data show it: active = activity change below about -70%; inconclusive = no clear call, values can overlap the other calls; inactive = above that. Some compounds were tested as several samples or in several runs, with calls that do not always agree.

The nature of the assay: Toxoplasma gondii ME49Luc growth in HeLa cells, luciferase, no IFN-y, primary screen (AID 1259421). The settings on record: T. gondii ME49Luc in HeLa, 72 h, stronger effect = lower value, concentration not given here.
In the case of `COc1cc2ncnc(Nc3ccc(Oc4ccccc4)cc3)c2cc1OC`, the activity change, negative = inhibition was 2.86% (inactive).

On to `Cc1sc[n+](CC(=O)c2ccccc2)c1C`, for which the activity change, negative = inhibition was 60.9% (inactive). As for `N[C@@H](CSS(=O)(=O)O)C(=O)O`, the activity change, negative = inhibition is 14.6% (inactive). `CCN(CC)CC(=O)Oc1ccc(NC(C)=O)cc1`: the activity change, negative = inhibition was 7.5% (inactive). Consider `CC(Cc1ccccc1)(NC(=O)CN)c1ccccc1` (stereo not given), for which the activity change, negative = inhibition was -47.2% (inactive) and 8.98% (inactive). The same measure for `CC(C)NC[C@@H](O)c1ccc(NS(C)(=O)=O)cc1`: 2.38% (inactive). In the case of `CN1C[C@H](C(=O)N[C@]2(C)O[C@@]3(O)[C@@H]4CCCN4C(=O)[C@H](Cc4ccccc4)N3C2=O)C[C@@H]2c3cccc4[nH]cc(c34)C[C@H]21` it was 5.44% (inactive) and 2.08% (inactive); in that of `CCC[C@@H]1C[C@@H](C(=O)N[C@H]([C@H]2O[C@H](SC)[C@H](O)[C@@H](O)[C@H]2O)[C@H](C)O)N(C)C1`, -17.1% (inactive). In the case of `COc1c(O)cc2oc3cc(O)c(CC=C(C)C)c(O)c3c(=O)c2c1CC=C(C)C` it was -80.8% (active); in that of `N#CC(C#N)=C(N)/C(C#N)=C/c1cc(O)c(O)c(O)c1`, 5.32% (inactive); in that of `COc1c2c(cc3occ(-c4ccc5c(c4)OCO5)c(=O)c13)OC(C)(C)C=C2`, -31.2% (inactive).

As for `NC(Cc1ccc(F)cc1)C(=O)O` (stereo not given), the activity change, negative = inhibition was 2.32% (inactive). Turning to `CC1=C(SCCO)C(=O)c2ccccc2C1=O`, the activity change, negative = inhibition is 29.8% (inactive).

Consider `N#Cc1ccccc1OCC(O)CNCCNC(=O)Nc1ccccc1` (stereo not given), for which the activity change, negative = inhibition is 10.2% (inactive) and -13.2% (inactive). In the case of `CC1=CC(=O)C2C(C)(C)CCC[C@]2(C)[C@@]1(O)CCc1ccoc1` (stereo not given in full) it was 1.47% (inactive). For the compound `Cc1[nH]c(/C=C2\C(=O)Nc3ccc(S(=O)(=O)Cc4c(Cl)cccc4Cl)cc32)c(C)c1C(=O)N1CCC[C@@H]1CN1CCCC1`, the activity change, negative = inhibition is -78.2% (active) and -84% (active) and -67.3% (inactive). In the case of `CC(C)c1ccc(C(=O)NCCOc2ccc(C(=O)O)cc2)cc1`, the activity change, negative = inhibition was 52.4% (inactive). Consider `Nc1nc(=O)n([C@@H]2O[C@H](CO)[C@@H](O)[C@@H]2F)cc1I`, for which the activity change, negative = inhibition was 9.84% (inactive). In the case of `S=c1nc[nH]c2[nH]ncc12` it was -6.21% (inactive); in that of `Cc1ccc([N+](=O)[O-])cc1S(=O)(=O)N(C)/N=C/c1cnc2ccc(Br)cn12`, -80.3% (active). In the case of `COc1ccc(C(=O)c2ccc(O)cc2)c(O)c1O`, the activity change, negative = inhibition was -0.363% (inactive). `O=C(Nc1ncc(SCCN2CCCC2)s1)[C@]1(c2ccc(S(=O)(=O)C3CC3)cc2)C[C@H]1C1CCCCC1`: the activity change, negative = inhibition is -76.3% (active) and -62.6% (inactive). On to `C[C@]12CCC3c4ccc(OC(=O)c5ccccc5)cc4CCC3C1CCC2=O` (stereo not given in full), for which the activity change, negative = inhibition was -55.9% (inactive). As to `C=C1/C(=C\C=C2/CCC[C@]3(C)[C@@H]([C@H](C)/C=C/C=C/C(O)(CC)CC)CC[C@@H]23)C[C@@H](O)C[C@@H]1O`, the activity change, negative = inhibition was 17.9% (inactive). The same measure for `COC(=O)C1=C(C)NC(C)=C(C(=O)NCCCN2CCC(c3ccccc3)(c3ccccc3)CC2)C1c1ccc([N+](=O)[O-])cc1` (stereo not given): -48.9% (inactive); for `COC(=O)C1=C(C)NC(C)=C(C(=O)OCCN2CCN(C(c3ccccc3)c3ccccc3)CC2)C1c1cccc([N+](=O)[O-])c1` (stereo not given): -60.9% (inactive) and -77.5% (active). Take `CCCCc1nc2cc(/C=C/C(=O)NO)ccc2n1CCN(CC)CC`: the activity change, negative = inhibition was -75.3% (active) and -94% (active). In the case of `CNC(=O)c1ccccc1Nc1nc(Nc2ccc(N3CCOCC3)cc2OC)ncc1Cl` it was -73.7% (active) and -87.3% (active). In the case of `O=C(c1c(O)c2ccc(Cl)cc2[nH]c1=O)C1CC1` it was 3.48% (inactive) and 5.32% (inactive); in that of `N#C/C(=C(/N)Sc1ccc(N)cc1)c1ccccc1C(F)(F)F`, 7.26% (inactive).

Consider `Clc1ccc(C(Cn2ccnc2)OCc2c(Cl)cccc2Cl)c(Cl)c1` (stereo not given), for which the activity change, negative = inhibition is -52.5% (inactive).

Take `COc1cc(N2CCC(N(C)C)CC2)ccc1Nc1ncc(Cl)c(Nc2ccccc2P(C)(C)=O)n1`: the activity change, negative = inhibition is -60.2% (inactive). In the case of `Cn1c2ccccc2c2c3c(c4c5ccccc5n(CCC#N)c4c21)CNC3=O` it was -94.9% (active).

Take `Clc1ccc2c(N3CCN(CCCN4CCN(c5ccnc6cc(Cl)ccc56)CC4)CC3)ccnc2c1`: the activity change, negative = inhibition was 1.21% (inactive). Regarding `O=C(O)c1cc2cc(Cl)ccc2[nH]1`, the activity change, negative = inhibition is 10.5% (inactive). With `CN1CCc2nc(C(=O)N[C@H]3C[C@H](C(=O)N(C)C)CC[C@@H]3NC(=O)C(=O)Nc3ccc(Cl)cn3)sc2C1`, the activity change, negative = inhibition is 9.11% (inactive).

In the case of `CN1C2CC(OC(=O)[C@H](CO)c3ccccc3)C[C@H]1[C@H]1OC21` (stereo not given in full), the activity change, negative = inhibition was 1.54% (inactive).

Consider `CC(=O)NCC(=O)N1[C@@H]2CC[C@H]1c1ccc(Nc3ncc(C(F)(F)F)c(NC4CCC4)n3)cc12`, for which the activity change, negative = inhibition was -73.8% (active). The same measure for `NC1(C(=O)O)CC1`: 13.6% (inactive); for `Cc1cccc(-c2[nH]ncc2-c2ccc3ncccc3n2)n1`: -16% (inactive); for `O=C(O)COc1ccc(OCCNC[C@@H](O)COc2ccccc2)cc1`: 0.151% (inactive). In the case of `C=CC(=O)Nc1ccccc1` it was -0.419% (inactive); in that of `CC(C)[C@H]1C(=O)N[C@@H](CCCN=C(N)N)C(=O)NCC(=O)N[C@@H](CC(=O)O)C(=O)N[C@H](Cc2ccccc2)C(=O)N1C`, 33.3% (inactive). The same measure for `CC1(C)C2CC[C@]3(C)[C@H](C(=O)C=C4[C@@H]5C[C@@](C)(C(=O)O)CC[C@]5(C)CC[C@]43C)[C@@]2(C)CC[C@@H]1OC(=O)CCC(=O)O` (stereo not given in full): 6.15% (inactive) and 3.75% (inactive). For the compound `Cc1cc(Nc2cc(CN3CCOCC3)c3nc(C)c(Cc4ccc(Cl)cc4F)n3n2)n[nH]1`, the activity change, negative = inhibition is -76.1% (active).

Regarding `O=C(O)c1cc2cccc([N+](=O)[O-])c2[nH]1`, the activity change, negative = inhibition was 8.58% (inactive). For `CCN(CC)CCC(=O)N1c2ccccc2Sc2ccc(Cl)cc21`, the activity change, negative = inhibition is 17.9% (inactive). Take `COc1cc2c(c(OC)c1OC)-c1c(cc3c(c1OC)OCO3)C[C@H](C)[C@@H](C)C2`: the activity change, negative = inhibition is 13.7% (inactive). With `Cn1c(COc2ccc(CC3SC(=O)NC3=O)cc2)nc2ccccc2c1=O` (stereo not given), the activity change, negative = inhibition is -40.6% (inactive).

With `O=C(O)c1ccc(OCCn2ccnc2)cc1`, the activity change, negative = inhibition was -29.3% (inactive). For `Cc1cnc(NC(=O)C2C(=O)c3ccccc3S(=O)(=O)N2C)s1` (stereo not given), the activity change, negative = inhibition is 17.6% (inactive) and 14.2% (inactive). The same measure for `O=C(N[C@@H](CO)[C@H](O)c1ccc([N+](=O)[O-])cc1)C(Cl)Cl`: 5.04% (inactive); for `CCC(=O)NC1CCc2cccc(OC)c2C1` (stereo not given): 4.71% (inactive) and 6.93% (inactive). With `COC(=O)Nc1nc2ccc(C(=O)c3ccccc3)cc2[nH]1`, the activity change, negative = inhibition is -65.6% (inactive) and -76% (active). In the case of `CCCCC(=O)O[C@H]1CC[C@H]2[C@@H]3CCc4cc(O)ccc4[C@H]3CC[C@]12C` it was -58.1% (inactive). As to `C/C(=C\c1csc(C)n1)[C@@H]1C[C@@H]2O[C@]2(C)CCC[C@H](C)[C@H](O)[C@@H](C)C(=O)C(C)(C)[C@@H](O)CC(=O)N1`, the activity change, negative = inhibition is -94.8% (active). For `COc1ccc(C(=O)Nc2c(Cl)cncc2Cl)cc1OC1CCCC1`, the activity change, negative = inhibition was 3.75% (inactive). The same measure for `COc1cc(OC2CCN(C)CC2)ccc1Nc1ncc2c(n1)n(C1CCCC1)c(=O)n2C`: -32% (inactive); for `NCCCCN=C(N)N`: 12.5% (inactive); for `CN1CCN(C(=O)C2C3CCC(O3)C2C(=O)O)CC1` (stereo not given): 3.27% (inactive). In the case of `COc1cccc(-c2cc(=O)c3cc(OC)ccc3o2)c1` it was 316% (inactive). In the case of `COC(=O)Nc1nc2ccc(C(=O)c3ccc(F)cc3)cc2[nH]1` it was -64.8% (inactive); in that of `CCNC(=O)CCC/C=C/C[C@@H]1[C@H](C=C[C@H](O)CCc2ccccc2)[C@@H](O)C[C@@H]1O`, -1.53% (inactive). `CC(C)(C(=O)O)c1ccc(C(O)CCCN2CCC(C(O)(c3ccccc3)c3ccccc3)CC2)cc1` (stereo not given): the activity change, negative = inhibition is 4.73% (inactive) and 3.69% (inactive). In the case of `NC(=O)c1ccc([N+](=O)[O-])cc1Cl` it was 17.4% (inactive) and 18.6% (inactive); in that of `CC(C)C(=O)OC[C@@]1(N=[N+]=[N-])O[C@@H](n2ccc(N)nc2=O)[C@H](OC(=O)C(C)C)[C@@H]1OC(=O)C(C)C`, 6.96% (inactive). Regarding `OCc1ccc(O[C@@H]2O[C@@H](CO)[C@@H](O)[C@H](O)[C@H]2O)cc1`, the activity change, negative = inhibition is -0.0846% (inactive). Regarding `Cc1cc(Nc2nc(N[C@@H](C)c3ncc(F)cn3)ncc2Cl)n[nH]1`, the activity change, negative = inhibition is 2.85% (inactive).

Take `CCOc1nc2cccc(C(=O)O)c2n1Cc1ccc(-c2ccccc2-c2nn[nH]n2)cc1`: the activity change, negative = inhibition was -59.6% (inactive). In the case of `Nc1nc(N)c([NH2+][O-])c(OCC2CCCCC2)n1` it was 6.35% (inactive); in that of `NC(CC(=O)Nc1ccc(Oc2cc(F)c(F)cc2Br)cc1)C(=O)O` (stereo not given), 0.0757% (inactive). With `C[C@H]1[C@H](C)CC[C@]2(C(=O)O)CC[C@]3(C)C(=CC[C@@H]4[C@@]5(C)C[C@@H](O)[C@H](O)[C@@](C)(CO)[C@@H]5CC[C@]43C)[C@H]12`, the activity change, negative = inhibition is -67.1% (inactive) and -6.04% (inactive). The same measure for `C[C@@]12CCc3occc3[C@H]1CC[C@@]13C[C@@H](CC[C@H]12)[C@@](O)(CO)C3`: 14.1% (inactive). Turning to `CSc1ccc2c(c1)N(CCC1CCCCN1C)c1ccccc1S2` (stereo not given), the activity change, negative = inhibition is 31.1% (inactive) and -16.1% (inactive).

In the case of `CCCSc1ccc2nc(NC(=O)OC)[nH]c2c1`, the activity change, negative = inhibition is -54.3% (inactive) and -5.56% (inactive).
